Most compounds without a hit are left out; they make up all but 19% or so of the library.
DT40 TDP1 no CPT: qHTS for Inhibitors of human tyrosyl-DNA phosphodiesterase 1 (TDP1): qHTS in cells in absence of CPT | Potency, µM (top dose mostly 46.2 µM), without a hit: at the top dose activity change, negative = growth inhibition, hits mostly inhibitors | 15% of 420,000 active | DT40 Tdp1-/- hTDP1 cells, no CPT, ATP luminescence, 48 h | AID 686978, 2013; also: potency is read from the fitted curve at half-maximal effect; % is scaled to controls: 0 for no effect and ±100 for the full control effect; nearly all actives have a fitted effect of over 55% in size
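Growth of hTDP1-complemented DT40 Tdp1-knockout cells is measured by ATP luminescence after at least 48 hr compound exposure at 37 °C, with DMSO substituting for the 20 nM CPT used in the parallel screen.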
TGFb inhibitor: TGF-b pathway inhibition. HepG2 CAGA-GFP TGF-b/SMAD3 reporter, GFP fluorescence, 18 h; TGF-beta stimulated, 500 pg/mL final. Potency, µM (series often up to 46.1 µM), for inactives: at the highest dose activity, negative = inhibition, hits mostly inhibitors. 1.2% of 410,000 active. AID 588855; also: potency is read from the fitted curve at half-maximal effect; % is scaled to controls: 0 for no effect and ±100 for the full control effect; nearly all actives have a fitted effect of over 65% in size
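TGF-beta reporter screen: HEPG2 CAGA-GFP, 1% FBS, 500 pg/mL TGF-beta final, 18 h; per-cell GFP summed per well; curves fitted and categorized by class.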
HepG2 tox: counter-screen for TGF-b inhibitors: cytotoxicity in HepG2 cells; HepG2 CAGA-GFP viability, ATP luminescence, 18 h; Potency, µM (titrated, usually from 46.1 µM), inactives show at the highest dose activity change, negative = cytotoxicity, actives largely listed as cytotoxic; 0.76% of 410,000 active; also: potency is read from the fitted curve at half-maximal effect
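HepG2 CAGA-GFP cells (1000/well, DMEM with 1% FBS) received compound, then TGF-beta at 500 pg/mL final, and were incubated 18 hours at 37 degrees C. Viability was read by CellTiter-Glo luminescence. Media-only wells were set as complete cell-killing and DMSO as no toxicity.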
DT40 TDP1 CPT: growth inhibition of DT40 Tdp1-/-;hTDP1 cells with camptothecin (screen for TDP1 inhibitors); 12% of 420,000 active; chicken DT40 Tdp1-/-;hTDP1 cells + 20 nM CPT, ATP luminescence, 48 h; AID 686979; Potency, µM (top dose mostly 46.2 µM), inactives show at the top dose activity change, negative = growth inhibition, usual class: inhibitors; also: potency is read from the fitted curve at half-maximal effect; % is scaled to controls: 0 for no effect and ±100 for the full control effect; nearly all actives have a fitted effect of over 55% in size
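Chicken DT40 Tdp1-/- cells stably complemented with human TDP1 were seeded at 400 cells/well in medium containing 20 nM camptothecin, exposed to pin-transferred compounds, and grown at 37 °C for at least 48 hr. Viability was read as ATP luminescence.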
ASM inhibitor: inhibitors of human secretory acid sphingomyelinase; placental ASM, HMU-PC fluorogenic substrate, 60 min; Potency, µM (doses to about 57.5 µM), for inactives: at the top dose activity change, negative = inhibition, actives largely listed as inhibitors; 0.006% of 340,000 active; also: potency is read from the fitted curve at half-maximal effect
Target sequence (P17405 47-631 limits assumed): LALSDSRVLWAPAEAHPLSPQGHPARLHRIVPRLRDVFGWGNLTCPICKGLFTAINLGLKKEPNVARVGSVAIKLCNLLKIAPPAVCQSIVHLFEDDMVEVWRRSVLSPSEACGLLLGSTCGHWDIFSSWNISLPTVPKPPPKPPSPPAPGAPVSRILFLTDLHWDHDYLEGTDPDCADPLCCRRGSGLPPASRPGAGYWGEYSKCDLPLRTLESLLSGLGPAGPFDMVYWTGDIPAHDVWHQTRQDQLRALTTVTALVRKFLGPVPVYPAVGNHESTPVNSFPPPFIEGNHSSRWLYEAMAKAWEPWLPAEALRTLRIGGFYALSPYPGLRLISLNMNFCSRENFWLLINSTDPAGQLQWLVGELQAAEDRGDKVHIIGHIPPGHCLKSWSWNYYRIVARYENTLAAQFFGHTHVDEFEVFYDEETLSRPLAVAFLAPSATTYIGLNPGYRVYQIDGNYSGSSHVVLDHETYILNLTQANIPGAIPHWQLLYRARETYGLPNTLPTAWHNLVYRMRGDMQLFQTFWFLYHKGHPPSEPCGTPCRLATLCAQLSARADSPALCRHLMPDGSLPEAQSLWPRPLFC
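HMU-PC0 cleavage (9 uM final) by human placental ASM, 60 min at 37 °C following 10 min compound exposure at RT; stopped at pH 10, fluorescence Ex 386/Em 447 nm.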
IL-1B inflam inh: blocks inflammasome-driven IL-1 beta release. THP-1 LPS/ATP IL-1B secretion, AlphaLISA, 16 h; stronger effect = lower value. activity change, % at 57.5 µM. 4.7% of 360,000 active; in the data active = activity change below about -50%; inconclusive = mostly about -30% to -49%; also: % is scaled to controls: 0 for no effect and ±100 for the full control effect
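Secreted IL-1B measured by AlphaLISA bead assay after 16 h compound exposure of THP-1 cells; compounds (final up to 57.5 uM) added 1 h before LPS (250 ng/mL) and ATP (1.25 mM) stimulation; lower signal means less secretion.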
An asterisk follows results filed as active; i = inactive; ? = inconclusive; . = no result given; ! = not active in a repeat. Unless noted, calls follow the shape of the dose curve; as a rule, active = well fitted curve in the direction sought with a large enough effect; inconclusive = small, poorly fitted or top-dose-only effect, or another doubt; inactive = no such curve, though single readings can be large; an effect the other way counts as inactive or inconclusive.

SMILES	DT40 TDP1 no CPT	TGFb inhibitor	HepG2 tox	DT40 TDP1 CPT	ASM inhibitor	IL-1B inflam inh
CC1CCc2c(sc(NC(=O)/C=C/c3cccs3)c2C(=O)O)C1 (stereo unspecified)	-8%	-7%	-8%	-25%	-1%	?
C/C(=N\NC(=O)Nc1ccccc1)c1ccccc1	6%	7%	-8%	23%	4%	-11
CCc1ccc(/C=C2/SC(=S)N(CCC(=O)Nc3cccnc3)C2=O)cc1	-28%	-2%	0%	?	0%	28
Cn1c(=O)c2c(nc(NCc3ccco3)n2Cc2ccc(Cl)cc2Cl)n(C)c1=O	10µM*	-1%	-9%	12µM*	?	34
COc1cccc(/C=N/NC(=O)c2ccc(=O)n(C)c2)c1O	6.5µM*	-1%	4%	5.8µM*	-2%	143
CC(C)(C)OC(=O)N1CCC(C(=O)Nc2cccc(C(=O)N3CCCCC3)c2)CC1	-4%	-4%	2%	-16%	3%	-4
Nc1cc(S(=O)(=O)N2CCCCC2)ccc1N1CCOCC1	?	-1%	-1%	-27%	4%	11
O=C(Nc1sc2c(c1C(=O)NCC1CCCO1)CCC2)c1cc(=O)c2cc(Cl)ccc2o1 (stereo unspecified)	?	-1%	-1%	9%	.	.
CCOC(=O)c1c(C)[nH]c(C(=O)N2CCc3cc(OC)c(OC)cc3C2)c1C	16µM*	?	-1%	10µM*	-3%	-61*
COCCN1Cc2cccc(C(=O)Nc3ccc(C)c(F)c3)c2C1=O	?	0%	-18%	?	.	.
Cc1ccc(NC(=O)CC2Nc3cc(C)c(C)cc3NC2=O)c(C)c1 (stereo unspecified)	?	-3%	-8%	?	.	.
c1cc(-c2ccncc2)ccn1	16µM*	-10%	0%	10µM*	2%	29
O=C(N/N=C/c1c(Cl)[nH]c2ccccc12)c1ccc2c(c1)OCCO2	?	0%	-43%	?	-7%	-57*
O=C(CCc1ccc(S(=O)(=O)N2CCOCC2)cc1)Nc1ccccc1F	-29%	-7%	-14%	-5%	1%	2
O=C(Nc1ccc([N+](=O)[O-])cc1)c1cc(Cl)sc1Cl	?	?	-56%	?	2%	-6
COC(=O)N1CCC2(CC1)CCN(c1ncccn1)CC2	-20%	.	.	-2%	.	.
CC(=O)Nc1nc(NC(=O)/C=C/c2ccccc2)n(-c2ccccc2)n1	8.2µM*	-1%	-7%	12µM*	4%	37
CC(=O)NCCC(=O)N1CCc2c([nH]c3ccccc23)C1c1cccc(Cl)c1 (stereo unspecified)	15µM*	-3%	-7%	?	0%	0
CC1=CC(C)(C)Nc2ccc(OC(=O)CN3C(=O)CCC3=O)cc21	2.8µM*	-20%	16µM*	2.9µM*	56%	-101*
CC1=C(c2ccc(C)c(C)c2)S(=O)(=O)N=C1N1CCC(C(=O)N2CCC(C)CC2)CC1	6.5µM*	?	-8%	?	.	.
O=C(NN1CCN(Cc2ccccc2Cl)CC1)c1ccc(Cl)cc1	12µM*	-6%	11%	?	6%	7
O=C(c1ccc(C(F)(F)F)cc1)N1CCC(=O)N(C(COCc2ccc(C(F)(F)F)cc2)Cc2ccccc2)CC1 (stereo unspecified)	18µM*	?	5%	?	-9%	-82*
COc1cccc(-c2sc3cc(OC)c(OC)cc3c2-c2ccc(OCCN3CCCCC3)cc2)c1	13µM*	?	13µM*	18µM*	-29%	-11
CCCNC(=O)C1(C)CCCN(Cc2csc(-c3ccccc3)n2)C1 (stereo unspecified)	21µM*	-6%	-25%	?	.	?
CC1C2(C)OC(=N)C(C#N)(C(C)O2)C1(C#N)C#N (stereo unspecified)	-9%	-20%	10%	-26%	i	-9
SMILES	DT40 TDP1 no CPT	TGFb inhibitor	HepG2 tox	DT40 TDP1 CPT	ASM inhibitor	IL-1B inflam inh
CN(CC1COc2ccccc2O1)C(=O)CSc1ncnc2sccc12 (stereo unspecified)	-10%	-20%	-20%	-20%	0%	-16
COc1cccc(NC(=O)c2oc3ccc(S(=O)(=O)N4CCC5(CC4)OCCO5)cc3c2C)c1	5.2µM*	0%	-27%	5.8µM*	.	.
CCCOc1cccc(OCC(=O)Nc2nc3ccccc3[nH]2)c1	?	0%	-36%	?	0%	10
CC[C@]1(O)C[C@H]2CN(CCc3c([nH]c4ccccc34)[C@@](C(=O)OC)(c3cc4c(cc3OC)N(C=O)[C@H]3[C@@](O)(C(=O)OC)[C@H](OC(C)=O)[C@]5(CC)C=CCN6CC[C@]43[C@@H]65)C2)C1	0.24µM*!	0.56µM*	-6%	0.24µM*	.	.
C=CCS(=O)(=O)N1CCCC(Cc2ccccc2C)(C(=O)OCC)C1 (stereo unspecified)	?	18%	3%	-1%	0%	1
Cc1ccc(CNC(=O)Cn2c(=O)n(-c3ccc(Cl)cc3)c(=O)c3c(C)c(C)sc32)cc1	-4%	-27%	-20%	-8%	.	.
O=C(NCc1cccnc1)c1cc(-c2cccs2)on1	?	1%	-23%	13µM*	1%	67
O=C(NNc1cccc([N+](=O)[O-])c1)/C(=C\c1cccnc1)NC(=O)c1ccccc1	-19%	-10%	-1%	2%	-7%	-3
Cc1ccc(N(CC(=O)NCCc2ccccc2)S(=O)(=O)N(C)C)cc1	?	-7%	-4%	-20%	.	.
CC1CN=C(c2ccccc2)O1 (stereo unspecified)	3%	17%	16%	3%	1%	-3
COc1ccc(C(=O)Cn2c(C(=O)/C=C/c3ccccc3)nc3ccccc32)cc1	23µM*	2%	-50%	15µM*	2%	-27
COc1ccccc1Nc1cc(C(=O)NC2CCC(C)CC2)c2ccccc2n1 (stereo unspecified)	-22%	-12%	-22%	3%	.	.
CC1(C)C(C(=O)O)N2C(=O)C(NC(=O)Cc3ccccc3)C2S1=O (stereo unspecified)	2%	4%	3%	7%	-1%	-9

High-throughput results as filed in PubChem.
